The list is not random: actives were taken first. Their share in the collection is about 3.3%.
Jurkat NFkB inh: lowers PMA/ionomycin-induced NF-kB signal in Jurkat cells | inhibition, % at 4 µM | 0.53% of 330,000 active | AID 435003 | PMA/ionomycin-induced NF-kB luciferase reporter, luminescence; in the data active = inhibition above about 50%
SMARCA2 act: activators of SMARCA2 function. MG213 cells, MMTV-luciferase reporter, dexamethasone, overnight. activation, % at 9.1 µM. 1% of 370,000 active; in the data active = activation above about 7.8%;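 note: 0% = vehicle wells and 100% = reference activator wells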
697 NFkB inh: lowers PMA/ionomycin-induced NF-kB signal in 697 B cells. 0.33% of 330,000 active. inhibition, % at 4 µM. 697 B-cell NF-kB luciferase reporter, 16 h; in the data active = inhibition above about 35%
esBAF inh: inhibitors of esBAF chromatin remodeling in mouse ES cells; 2% of 350,000 active; reporter increase, % at 12.5 µM; AID 602393; Bmi1-luciferase knock-in reporter, 24 h; 100% = twice the neutral-well signal; in the data active = activation above about 40%;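 note: 0% = median of the plate's neutral control wells and 100% = double that signal; a rise in the Bmi1 reporter signal indicates esBAF inhibition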
Gli-Sufu block: Gli-Sufu pathway antagonism; Sufu-KO-LIGHT fibroblasts, Gli luciferase reporter luminescence; inhibition, % at 5 µM; 0.74% of 340,000 active; AID 588413;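 active = inhibition above about 55%, limit read from the data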;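 note: 0% = DMSO-treated cells and 100% = wells with medium but no cells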
* = called active by the depositor; u = inconclusive; x = no result shown.

SMILES | Jurkat NFkB inh | SMARCA2 act | 697 NFkB inh | esBAF inh | Gli-Sufu block
CC(C)C(=O)Nc1nc(-c2ccccc2)ns1 | -47 | 3 | -76 | 56* | -60
Cc1cccc(/C(N)=N/OC(=O)c2cccc3ccccc23)c1 | -20 | 0 | -75 | 49* | x
CSc1ccc(/C=C/C(=O)c2ccc(NC(=O)C(C)C)cc2)cc1 | -26 | 2 | -40 | x | -1
O=C(Nc1ccc2c(c1)CCC2)Nc1ccccc1Cl | -143 | 5 | -130 | 79* | -105
C[C@@H]1CN([C@H](C)CO)S(=O)(=O)c2ccc(-c3ccncc3)cc2O[C@H]1CN(C)C(=O)c1cccc(F)c1 | x | x | x | 8 | x
O=C(c1ccc(NC(=O)C2(c3ccccc3)CCOCC2)cc1)N1CCOCC1 | -8 | -4 | 9 | x | 1
COc1c(O)cc2oc(-c3ccc(O)cc3)cc(=O)c2c1O | -66 | 7 | -47 | 0 | -79
O=C(Nc1ccc2c(c1)CCC2)c1ccc(Br)o1 | -104 | -1 | -71 | 47* | -35
Cc1ccc(C)c(N=Nc2nc3ccccc3n2C)c1 | -139 | -1 | -186 | 41* | -40
O=C(N/N=C/c1ccccc1)c1cc(-c2ccc3c(c2)OCO3)n[nH]1 | 21 | 0 | 7 | 49* | -2
COc1ccc(C(=O)Nc2ccc3nc4n(c(=O)c3c2)CCCCC4)cc1OC | x | -1 | x | 20 | x
Cc1ccc(S(=O)(=O)CCC(=O)OCC(=O)Nc2cc(S(=O)(=O)N3CCOCC3)ccc2Cl)cc1 | x | 2 | x | 12 | 3
CCC(CC)c1nnc(NC(=O)c2ccc3ccccc3n2)s1 | -84 | 3 | -168 | 53* | -85
Cc1ccc(OCC(=O)O/N=C(\N)c2ccncc2)c(C)c1 | -96 | 3 | -114 | 69* | -86
Cc1cc(C)c(C)c(N=Nc2nc3ccccc3n2C)c1C | -39 | -5 | -57 | x | -13
CN(C)S(=O)(=O)c1ccc2nc(NC(=O)c3cccnc3)sc2c1 | -11 | 4 | -61 | x | -50
Oc1ccc(-c2csc(Nc3ccccn3)n2)c(O)c1 | -94 | 4 | -98 | 80* | -68
O=C(NCC[C@@H]1CC[C@@H](NC(=O)c2cccnc2)[C@H](CO)O1)Nc1ccc(C(F)(F)F)cc1 | x | x | x | 54* | x
CN1C(=O)c2cc(NC(=O)c3ccc(Cl)cc3)ccc2OC[C@H]2O[C@H](CC(=O)O)CC[C@@H]21 | x | x | x | 3 | x
O=C(Cc1cccnc1)N[C@H]1CC[C@@H](CCNS(=O)(=O)c2ccccc2Cl)O[C@H]1CO | x | x | x | -1 | x
CCCCCCCOC(=O)C[N+](C)(C)CCOC1CC2CCC1(C)C2(C)C (stereo not drawn) | x | -8 | x | x | 82*
CO[C@@H]1CC[C@@H]2CCOc3ccc(C#N)cc3C(=O)N(C)C[C@H](C)C(=O)N(C)C[C@@H]1O2 | x | x | x | 1 | x
O=C(CC1CCCCC1)NC1CCCC1 | 3 | 1 | 9 | 4 | -12
O=[N+]([O-])c1ccccc1-c1ccc(C(=S)N2CCCCC2)o1 | -52 | -2 | -75 | u | -39
Cc1ccc(-c2ocnc2C(=O)Nc2ccccc2C(=O)N2CCCC2)cc1 | 25 | -2 | 1 | -9 | 2
SMILES | Jurkat NFkB inh | SMARCA2 act | 697 NFkB inh | esBAF inh | Gli-Sufu block
CN(C)/C=N/C(=S)Nc1ccc(Cl)c(Cl)c1 | 16 | 2 | -35 | 63* | 25
CCOC(=O)c1cc2c(nc1N)CCCC2 | -16 | -2 | -1 | x | -3
C[C@@H]1CN([C@@H](C)CO)C(=O)c2cc(C#Cc3cccnc3)cnc2O[C@@H]1CN(C)C | x | x | x | 3 | x
CCOC(=O)c1c(C)oc2c1c(C=NCC1CCCO1)c(O)c1ccccc12 (stereo not drawn) | x | -2 | x | -6 | 8
O=C(Cn1cnc([N+](=O)[O-])n1)c1ccccc1 | -1 | -2 | 2 | 1 | 24
Cc1cc(NC(=O)c2ccc(-c3ccccc3[N+](=O)[O-])o2)no1 | -2 | 4 | -14 | 57* | -11
O=C(Nc1cccc(/C=C/c2nc3ccccc3c(=O)[nH]2)c1)c1ccccc1Cl | -83 | 2 | -97 | 80* | -37
COCC1CCN(C(=O)c2ccc(OC)c(OC3CCN(C(C)C)CC3)c2)CC1 | -2 | 0 | -3 | -2 | 18

Bioassay records from PubChem BioAssay.
